According to PubChem BioAssay AID504452 (The Scripps Research Institute Molecular Screening Center, 2011):
The source made the active and inactive calls. Rule as the data show it: active = activation above about 85%; inactive = the rest.

Biological target: Peroxisome proliferator-activated receptor gamma (Homo sapiens) (UniProt P37231)
Assay: partial agonism at human PPARgamma receptor – cell-based, luciferase reporter, luminescence, primary screen (AID 504452);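 also: Cos-1 cells carrying PPARgamma and a response element luciferase reporter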
Conditions: cell-based PPARg luciferase reporter, at 5 µM, stronger effect = higher value; activation (% of full agonist control): measured here: relative to full agonist control

Peroxisome proliferator-activated receptor gamma (Homo sapiens), sequence (P37231 whole entry, looked up): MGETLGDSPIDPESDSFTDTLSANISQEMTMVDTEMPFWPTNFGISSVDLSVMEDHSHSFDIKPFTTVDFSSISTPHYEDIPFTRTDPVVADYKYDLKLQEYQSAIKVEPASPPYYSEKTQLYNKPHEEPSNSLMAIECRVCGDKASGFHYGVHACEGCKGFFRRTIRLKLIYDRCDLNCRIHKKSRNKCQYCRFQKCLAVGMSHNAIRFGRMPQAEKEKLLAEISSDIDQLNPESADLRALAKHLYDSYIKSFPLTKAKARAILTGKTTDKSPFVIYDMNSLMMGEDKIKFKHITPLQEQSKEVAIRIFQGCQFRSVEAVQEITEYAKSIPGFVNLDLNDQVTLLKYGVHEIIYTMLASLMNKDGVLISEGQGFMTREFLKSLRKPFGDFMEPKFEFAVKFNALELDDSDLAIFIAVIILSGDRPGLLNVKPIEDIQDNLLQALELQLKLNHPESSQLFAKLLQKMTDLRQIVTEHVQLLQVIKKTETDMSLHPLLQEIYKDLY

SMILES	activation (% of full agonist control) [%]	activation (% of partial agonist control)
CC(=O)Nc1cc(C(=O)N2CCC3(CC2)OCCO3)ccc1Sc1ccc(F)cc1	37.4	82.7% (inactive)
O=C(O)COc1ccccc1/C=C1\C(=O)NC(=O)N(CCC2=CCCCC2)C1=O	33.7	74.6% (inactive)
